# Shown are actives, neighbours in structure and some others; about 18% of the full set was active somewhere.
# LDHA inh: inhibitors of human lactate dehydrogenase A | P00338 | purified LDHA, NADH/diaphorase-resazurin fluorescence; hits give low values | activity change, % (values are at about 110 or 230 µM) | 0.15% of 480,000 active; in the data active means activity change below about -30%; inconclusive means mostly about -25% to -30%;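 further: plate controls were DMSO wells for no effect and wells without enzyme for full effect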
#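 LDH5 2 nM; NADH 0.06 mM, pyruvate 0.2 mM; 200 mM Tris pH 7.4, EDTA, Tween-20; 5 min RT. Detection: diaphorase 0.133 mg/mL + resazurin 37 µM, fluorescence ex540/em590 at 0 and 20 min; normalized to enzyme-free and DMSO wells.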
# DT40 TDP1 CPT: DT40-hTDP1 cell growth loss with CPT. chicken DT40 Tdp1-/-;hTDP1 cells + 20 nM CPT, ATP luminescence, 48 h. Potency, µM (doses to about 46.2 µM), for the others: at the highest dose activity change, negative = growth inhibition, most hits filed as inhibitors. 12% of 420,000 active; further: potency means the concentration at half of the fitted maximal effect; nearly all actives have a fitted effect of over 55% in size
#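 Cell growth measured by CellTiter-Glo luminescence after a minimum 48 h, 37 C compound exposure with 20 nM CPT in Tdp1-knockout DT40 cells stably expressing hTDP1, seeded 400/well; qHTS titration format.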
# DT40 TDP1 no CPT: qHTS for Inhibitors of human tyrosyl-DNA phosphodiesterase 1 (TDP1): qHTS in cells in absence of CPT; DT40 Tdp1-/- hTDP1 cells, no CPT, ATP luminescence, 48 h; Potency, µM (series often up to 46.2 µM), without a hit: at the top dose activity change, negative = growth inhibition, most hits filed as inhibitors; 15% of 420,000 active; further: potency means the concentration at half of the fitted maximal effect; nearly all actives have a fitted effect of over 55% in size
#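 Readout: luminescence from CellTiter-Glo after 30 min in the dark at RT. Cells: DT40 Tdp1-/- with stable hTDP1, 400/well. Exposure: compounds alone, ≥48 hr, 37 °C.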
# VP16 counter: Gal4-VP16 reporter inhibition counter-screen | 3.5% of 310,000 active | Potency, µM (doses to about 53.6 µM), without a hit: at the highest dose activity, negative = inhibition, hits mostly inhibitors | AID 2546 | Drosophila S2 Gal4-VP16 UAS-luciferase, luminescence, 20 h;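 further: Gal4-VP16 expression switched on by copper sulfate through the metallothionein promoter; potency means the concentration at half of the fitted maximal effect; nearly all actives have a fitted effect of over 50% in size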
# RORg inh: blocks mouse ROR gamma transcriptional activity; P51450; Drosophila S2 Gal4-RORgamma UAS-luciferase reporter, 20 h; Potency, µM (highest dose often 53.6 µM), inactives show at the top dose activity change, negative = inhibition, most hits filed as inhibitors; 5.4% of 310,000 active; AID 2551; further: potency means the concentration at half of the fitted maximal effect; nearly all actives have a fitted effect of over 60% in size
# Target sequence (P51450 whole entry, looked up, the tested form may be a part): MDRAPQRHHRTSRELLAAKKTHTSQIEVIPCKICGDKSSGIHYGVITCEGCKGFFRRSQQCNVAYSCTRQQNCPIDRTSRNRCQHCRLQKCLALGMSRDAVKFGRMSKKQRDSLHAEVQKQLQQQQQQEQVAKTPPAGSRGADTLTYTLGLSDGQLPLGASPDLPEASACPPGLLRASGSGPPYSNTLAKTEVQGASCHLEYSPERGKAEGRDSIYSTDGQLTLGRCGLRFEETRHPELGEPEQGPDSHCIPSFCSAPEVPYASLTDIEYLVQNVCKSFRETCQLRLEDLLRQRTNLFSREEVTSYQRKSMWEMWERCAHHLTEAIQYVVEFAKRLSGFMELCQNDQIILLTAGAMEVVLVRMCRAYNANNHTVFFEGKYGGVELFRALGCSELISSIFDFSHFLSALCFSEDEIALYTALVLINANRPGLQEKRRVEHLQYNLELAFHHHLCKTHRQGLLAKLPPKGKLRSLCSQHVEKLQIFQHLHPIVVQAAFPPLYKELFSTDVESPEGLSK
#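 A Gal4/UAS one-hybrid system in insect cells: metallothionein-promoter Gal4–ROR gamma fusion plus Photinus luciferase reporter. Copper sulfate 700 uM final, 20 hr ambient incubation, luminescent detection after 10 min with reagent.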
# IL1B secr inh: blocks inflammasome-driven IL-1 beta release; THP-1 LPS/ATP IL-1B secretion, AlphaLISA, 16 h; hits give low values; activity change, % at 57.5 µM; 4.7% of 360,000 active; in the data active means activity change below about -50%; inconclusive means mostly about -30% to -49%
#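 THP-1 cells pretreated 1 hr with compounds (up to 57.5 uM final), then stimulated with LPS (250 ng/mL final) plus ATP (1.25 mM final); secreted IL-1B measured by AlphaLISA after 16 hr, decreased signal indicating inhibition.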
# An asterisk follows results filed as active; u = inconclusive; x = not tested or not shown. Unless noted, the call rests on the fitted dose curve; in most records, active means well fitted curve in the direction sought with a large enough effect; inconclusive means small, poorly fitted or top-dose-only effect, or another doubt; inactive means no such curve, though single readings can be large; an effect the other way counts as inactive or inconclusive. Unless noted, on the % scale 0 is the no-effect control and ±100 the full control effect.
SMILES,LDHA inh,DT40 TDP1 CPT,DT40 TDP1 no CPT,VP16 counter,RORg inh,IL1B secr inh
COc1ccc(C(O)c2nc(-c3ccncc3)cs2)cc1 (stereo unspecified),0,18µM*,10µM*,x,x,46
COc1ccc(CCNC(=O)CN2CCN(c3cccc(Cl)c3)CC2)cc1OC,5,21µM*,21µM*,4%,-36%,-1
C[C@@H]1CCCCO[C@H](CN(C)C(=O)Nc2ccc(F)cc2)[C@@H](C)CN([C@H](C)CO)C(=O)c2cc(NC(=O)c3ccccc3)ccc2O1,0,u,u,x,x,-25
COc1cccc(OC)c1C(=O)Nc1ccc(N2CCN(C)CC2)c(Cl)c1,-4,x,x,x,x,x
COc1ccc(S(=O)(=O)CCC(=O)N2CCN(c3cccc(Cl)c3)CC2)cc1,-1,18µM*,10µM*,2%,12%,-26
Cc1nc([N+](=O)[O-])c(Sc2nc3ccccc3[nH]2)n1Cc1ccccc1,-3,8.2µM*,12µM*,u,10µM*,-105*
O=C(/C=C/N1CCCCC1)c1ccc(Br)cc1,14,x,x,x,x,x
Cc1cccc(C)c1-n1nnnc1C(c1ccnc2ccccc12)N1CCN(C/C=C/c2ccccc2)CC1 (stereo unspecified),-3,9.2µM*,8.2µM*,x,x,-17
Cc1ccc(-c2nnc(N3CCN(C(=O)COc4cccc(C)c4)CC3)c3ccccc23)cc1,0,u,u,u,16%,-86*
Cc1cc(C)c2c(SC(C)C)nc(N)nc2n1,0,u,18µM*,5%,0%,0
COc1cccc(C(O)c2nc(-c3ccc(Cl)cc3)cs2)c1 (stereo unspecified),2,u,u,x,x,1
CCCc1nc2ccc(C)cn2c1Cc1cccc(Cl)c1,3,u,16µM*,x,x,2
COc1ccccc1N1CCN(C2CCCN(Cc3cccc(O)c3)C2)CC1 (stereo unspecified),-9,-20%,0%,-4%,17%,-9
O=C(Nc1oc2ccccc2c(=O)c1-c1cccc(Cl)c1)c1cccc([N+](=O)[O-])c1,1,x,x,x,x,x
COc1ccc(Nc2nc(N)nc(CSC(=S)N3CCN(C)CC3)n2)cc1,0,-14%,u,-2%,u,-11
CCc1ccc(Nc2nnc(SC(C)C#N)s2)cc1 (stereo unspecified),3,x,x,x,x,x
O=C(c1ccco1)c1cn(CCOc2ccc(F)cc2)c2ccccc12,1,u,u,x,x,x
O=C(CSc1nnnn1C1CCCCC1)Nc1cccc(NC(=O)c2ccco2)c1,4,5.8µM*,4.1µM*,5%,-33%,-23
O=C(c1cc(-c2ccccc2)nc2ccccc12)N1CCOCC1,-2,3%,-8%,-7%,-35%,15
CCN(C1CCCCC1)S(=O)(=O)c1ccc(-n2cnnn2)c(C)c1,-1,21%,-15%,-9%,5%,7
CCOc1ccc(CCNC(=O)CCOc2cc(C)ccc2C)cc1OCC,7,u,18µM*,5%,17%,-5
O=C(O)c1ccc(C2CCCCC2)cn1,8,u,u,u,7.9µM*,-2
CCCc1ccc(C(Nc2ccc3nnnn3n2)c2cccs2)cc1 (stereo unspecified),6,x,x,x,x,x
S=c1[nH]nc(-c2ccc(Br)cc2)n1-c1ccc2c(c1)OCCO2,-3,u,18µM*,-29%,0.4µM*,44
COc1ccc(-c2nc(CS(=O)CC(=O)NCCCOC(C)C)c(C)o2)cc1OC (stereo unspecified),10,x,x,x,x,x
S=C(NCc1ccncc1)Nc1cccc(Cl)c1,-5,-8%,-15%,0%,15%,-2
O=C(Nc1cccc2ncccc12)c1ccc2ccccc2c1,-15,x,x,x,x,x
CN1CCN(Cc2cc(=O)oc3ccc(O)cc23)CC1,2,x,x,x,x,x
CCCNC(=O)Cn1c(=O)cnc2ccccc21,-1,-4%,-22%,-1%,31%,3
O=[N+]([O-])c1ccc(NN=C2CCCCC2)c([N+](=O)[O-])c1,-4,u,u,x,x,-2
